The values that follow come from PubChem BioAssay AID624330 (Southern Research Specialized Biocontainment Screening …, 2012).

Screen size: about 340,000 compounds; about 2,100 (0.62%) were called active. These entries were drawn from the full list. Measured potencies and affinities stand elsewhere. Unmarked numbers belong to inactive results.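 How the source made its calls: active means first-screen hits whose inhibition reached a set limit at any dose in the follow-up dose series; inconclusive means inhibition above the set first-screen limit but never retested; inactive means the rest.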

Broadly, the inhibition is the change of the read-out against control, counted positive when it falls.

The target of the test is Rac GTPase-activating protein 1 (Homo sapiens) (UniProt Q9H0H5). In words: MgcRacGAP GTPase-activating activity inhibitors, confirmation, biochemical, ADP Hunter fluorescence, primary and confirmatory (AID 624330).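 Further: fluorescence reports GDP produced by GAP-driven GTP hydrolysis.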 The settings on record: MgcRacGAP-stimulated Rac1 GTP hydrolysis, at 30 µM, active compounds read high, GST-tagged Rac1 F28L mutant substrate.
Chain of Rac GTPase-activating protein 1 (Homo sapiens) (Q9H0H5 whole entry, looked up): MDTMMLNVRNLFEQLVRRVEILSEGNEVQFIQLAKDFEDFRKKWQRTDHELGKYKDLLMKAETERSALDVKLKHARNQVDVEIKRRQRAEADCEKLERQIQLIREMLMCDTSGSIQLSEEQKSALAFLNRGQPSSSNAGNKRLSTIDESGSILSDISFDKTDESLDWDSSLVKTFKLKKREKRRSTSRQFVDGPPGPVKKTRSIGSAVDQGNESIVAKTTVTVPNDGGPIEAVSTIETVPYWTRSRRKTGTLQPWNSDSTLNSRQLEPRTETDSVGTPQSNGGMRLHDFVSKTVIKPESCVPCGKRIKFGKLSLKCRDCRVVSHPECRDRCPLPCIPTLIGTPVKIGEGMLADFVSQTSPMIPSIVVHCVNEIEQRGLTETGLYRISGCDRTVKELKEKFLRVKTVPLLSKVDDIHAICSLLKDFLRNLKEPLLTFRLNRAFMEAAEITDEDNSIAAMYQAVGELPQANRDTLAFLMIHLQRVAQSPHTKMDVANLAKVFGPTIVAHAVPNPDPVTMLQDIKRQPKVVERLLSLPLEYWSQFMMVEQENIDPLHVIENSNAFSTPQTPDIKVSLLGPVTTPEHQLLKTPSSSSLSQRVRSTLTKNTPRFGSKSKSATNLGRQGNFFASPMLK
For `CCn1c(SCC(=O)Nc2cccc(F)c2)nc2c(c1=O)SC(C)C2` (centres undefined), the inhibition is 3.97%.

On to `Cc1ccc(-n2ccnc(SCC(=O)NC3CCCCC3)c2=O)cc1F`, for which the inhibition was 7.99%.

With `Cc1ccc(O)c(NC(=O)c2cc(-c3cccs3)on2)c1`, the inhibition was 5.43%.

`O=C(Nc1cccc(Cl)c1)c1nc[nH]c1C(=O)NCCN(CCNC(=O)c1[nH]cnc1C(=O)Nc1cccc(Cl)c1)CCNC(=O)c1[nH]cnc1C(=O)Nc1cccc(Cl)c1`: the inhibition is 10.4%.

As for `O=C(c1cc(C2CC2)nn1-c1ccccc1)N1CCN(S(=O)(=O)c2ccc(F)cc2)CC1`, the inhibition is 4.93%.

As to `COc1ccc2[nH]cc(CCNC(C)=O)c2c1`, the inhibition was -0.52%.

Regarding `COc1cc2c(CCNC(C)=O)c[nH]c2cc1Cl`, the inhibition is 7.18%.

In the case of `O=C(C1CCN(C2CCN(Cc3ccc4c(c3)CCO4)CC2)CC1)N1CCOCC1`, the inhibition is 3.51%.

Consider `COc1ccc(CCNC(=O)C2CCN(S(=O)(=O)c3ccc(C)cc3)CC2)cc1OC`, for which the inhibition was -4.11%.

`COc1cccc(N(CC(=O)NC2CCCCC2)C(=O)Cn2nnc(-c3ccc(C)o3)n2)c1`: the inhibition is -3.15%.

Consider `Cc1ccsc1/C=N/NC(=O)c1cccc(S(=O)(=O)Nc2ccccc2Cl)c1`, for which the inhibition was 13.6%.

On to `CC(Cn1cncn1)C(=O)N1CCN(S(=O)(=O)c2ccccc2)CC1` (centres undefined), for which the inhibition is 5.09%.

In the case of `CC(OC(=O)c1cccc(N2C(=O)c3ccccc3C2=O)c1)C(=O)Nc1ccc(N(C)C)cc1` (centres undefined), the inhibition is 5.16%.

Regarding `Cc1csc(=O)n1CC(=O)OC(C)C(=O)Nc1ccc(F)c(F)c1F` (centres undefined), the inhibition is 7.87%.

In the case of `CC(=O)Nc1ccc(NC(=O)C(C)OC(=O)CCN=C2NS(=O)(=O)c3ccccc32)cc1` (centres undefined), the inhibition was 7.31%.

In the case of `Cc1csc(=O)n1CC(=O)OC(C)C(=O)Nc1cccc(Cl)c1` (centres undefined), the inhibition is 5.89%.

For the molecule `Cc1ccc(-n2c(Cc3cccn3C)nnc2SCC(=O)N2CCc3ccccc32)cc1`, the inhibition was 19%.

As to `COc1ccccc1CN1CCCCCC1`, the inhibition was 24.6%.

With `COc1cc(OC)c(OC)cc1CN1CCN(c2ccc(F)cc2)CC1`, the inhibition is 10.3%.

Take `COc1cc(OC)c(OC)cc1CN1CCN(Cc2cccn2C)CC1`: the inhibition was 31.5%.

As for `COc1cc(OC)c(OC)cc1CN1CCN(c2ccccc2OC)CC1`, the inhibition was 19.5%.

Turning to `CSc1ccc(CN2CCCCCC2)cc1`, the inhibition is 18.5%.

With `CCN(Cc1ccccc1)C1CCN(Cc2ccccc2)CC1`, the inhibition is -17.1%.

Regarding `CCN(Cc1ccccc1)C(=O)C1CCN(Cc2ccc(SC)cc2)CC1`, the inhibition is 23.2%.

On to `CSc1ccc(/C=N/N2CCN(Cc3ccccc3Cl)CC2)cc1`, for which the inhibition is 0.33%.

Turning to `Cc1noc(C)c1COC(=O)c1ccccc1Sc1ccccc1C#N`, the inhibition is 3.85%.

Turning to `CCOc1ccc(CCN2C(=S)N([C@@H](CC(C)C)CN3CCCC3CN3C(=S)NC[C@@H]3Cc3ccc(O)cc3)C[C@@H]2Cc2ccc(O)cc2)cc1` (some centres undefined), the inhibition was 10.2%.

On to `O=C(OC(C(=O)NCc1ccccc1)c1ccccc1)c1ccco1` (centres undefined), for which the inhibition was 5.58%.

`Cc1cccn2cc(CNS(=O)(=O)c3cccc(F)c3)nc12`: the inhibition was 7.85%.

Take `O=C(CCc1nc2ccccc2[nH]1)N1CCN(C(=O)c2ccco2)CC1`: the inhibition was -2.14%.

In the case of `CCC(C)[C@H](NC(=O)NCc1ccc(OC)c(OC)c1)C(=O)O` (some centres undefined), the inhibition was 11.4%.

For the molecule `Cc1ccc2nc(SCc3nnc(-c4ccccc4)o3)[nH]c2c1`, the inhibition is 12.2%.

Consider `CCOC(=O)C1(Cc2ccccc2C)CCCN(C(=O)c2ccc3nccnc3c2)C1` (centres undefined), for which the inhibition is 7.5%.

As to `CCN(c1ccccc1)S(=O)(=O)c1ccc(C(=O)NCCCN2CCOCC2)cc1`, the inhibition is 8.29%.

As for `O=C(NNC(=O)c1ccccc1[N+](=O)[O-])c1ccc(NC(=O)c2ccccc2)cc1`, the inhibition is 12.4%.

For the molecule `O=C(N/C=C\n1cnc2cc(C(F)(F)F)ccc21)c1ccc([N+](=O)[O-])cc1`, the inhibition was 6.01%.

As to `CS(=O)(=O)c1ccc(Cl)c(NC(=O)CN2CCN(C(=O)c3cccs3)CC2)c1`, the inhibition is 3.52%.

On to `c1ccc(N2CCN(c3nc4ccccc4n4nnnc34)CC2)cc1`, for which the inhibition is 2.04%.

Consider `O=C(NCc1cccc(F)c1)C1CCC(=O)N(CCc2cccc(F)c2)C1` (centres undefined), for which the inhibition is 0.03%.

With `COc1cccc(C(CC(=O)NCc2ccco2)NS(=O)(=O)c2ccc(C)cc2)c1OC` (centres undefined), the inhibition is 2.02%.

`O=C(COC(=O)c1ccccc1C(=O)c1ccc(Cl)cc1)NCC1CCCO1` (centres undefined): the inhibition was 3.71%.

Consider `COc1ccccc1CN1CCSCC1`, for which the inhibition was 23.4%.

Take `COc1ccc(S(=O)(=O)N2CCN(Cc3ccccc3OC)CC2)cc1`: the inhibition is 11.4%.

Take `O=C(Nc1ccccc1)Nc1nncs1`: the inhibition was 9.87%.

For `O=c1[nH]n(-c2ccc(Cl)cc2)c2ncccc12`, the inhibition was 31.6%.

Regarding `O=c1[nH]n(-c2ccc(F)cc2)c2ncccc12`, the inhibition is 15.2%.

Consider `CC(C)=N/N=c1\scc(C)n1Cc1ccco1`, for which the inhibition was 6.39%.

On to `Cc1cs/c(=N\N=C\c2ccccc2)n1Cc1ccco1`, for which the inhibition was 7.87%.

In the case of `C[C@H](CO)N1C[C@H](C)[C@@H](CN(C)C(=O)Nc2ccc(C(F)(F)F)cc2)Oc2c(NC(=O)CCC(F)(F)F)cccc2C1=O`, the inhibition is 3.3%.

With `Cc1cccc(C(=O)c2cn[nH]c2-c2ccc(C)cc2O)c1`, the inhibition is 4.53%.

For `Cc1ccc(CNC(=O)C(=O)NCCC2CCCCN2S(=O)(=O)c2ccccc2)cc1` (centres undefined), the inhibition is 9.49%.

Turning to `Cc1ccccc1CNC(=O)CCn1nc(C)c2c(C)n(-c3ccccc3)nc2c1=O`, the inhibition was 13.3%.

Regarding `O=C(NC(=S)Nc1cccc2cc(O)ccc12)c1ccco1`, the inhibition is 23.9%.

`CCCC(=O)NC(=S)Nc1ccccc1F`: the inhibition is 5.15%.

For the molecule `O=C(NC(=S)Nc1cccc2ncccc12)c1ccco1`, the inhibition is -0.13%.

Take `O=C(COc1ccccc1)NC(=S)Nc1cccc2c(O)cccc12`: the inhibition was 17.9%.

On to `CCc1noc(C)c1C(=O)Nc1cccc2ncccc12`, for which the inhibition is 3.52%.

Regarding `O=C(COC(=O)Cc1ccc(Cl)cc1)NCc1cccs1`, the inhibition was 6.22%.

With `COC(=O)c1ccccc1COn1c(=O)c(C)[n+]([O-])c2ccccc21`, the inhibition was 6.87%.
